ALOX12 inh – Primary qHTS assay for inhibitors of human arachidonate 12S-lipoxygenase (ALOX12): Round 2; Potency, µM (series often up to 108 µM), hits mostly inhibitors; AID 1671190, 2021; hit rate 1.1% among 580,000; purified 12hLO, xylenol orange hydroperoxide absorbance
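Purified human 12hLO (150 nM final) in 25 mM Hepes, 0.01% Triton X-100, pH 7.0 was preincubated 15 min at room temperature with compound. Then 40 uM arachidonic acid was added, 30 min. Hydroperoxide was read by Fe-XO absorbance ratio 573/405 nm.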
KAT2A inh – qHTS Assay for Inhibitors of GCN5L2. hit rate 0.21% among 390,000. GCN5L2 HAT assay, ThioGlo1 CoA-SH fluorescence. Histone acetyltransferase KAT2A (Homo sapiens), Q92830. Potency, µM (doses to about 58.9 µM), usual class: inhibitors. AID 504327, 2011
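GCN5L2 (20nM final) in 50mM HEPES, 0.1mM EDTA pH 7.5, 0.01% Tween-20 was preincubated 15 min at room temperature with compound, then given ThioGlo1 (50uM), H3(1-25) peptide (75uM) and acetyl-CoA (70uM); CoA-thiol fluorescence (Ex340/Em540) was read at 0 and 20 min.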
PLK1 PBD block – qHTS for Inhibitors of PLK1-PDB (polo-like kinase 1 - polo-box domain): Primary Screen; Serine/threonine-protein kinase PLK1 (Homo sapiens), P53350; Plk1 PBD binding of FITC phosphopeptide, fluorescence polarization; Potency, µM, most hits filed as inhibitors; hit rate 2.8% among 360,000; AID 720504, 2013; also: series mostly up to about 57 µM; nearly all actives have a fitted effect of over 65% in size
VDR inh – Inhibitors of the vitamin D receptor (VDR): qHTS | Potency, µM, usual class: inhibitors | VDR-SRC2-3 peptide fluorescence polarization, 2 h | hit rate 0.93% among 400,000 | Vitamin D3 receptor (Homo sapiens), P11473 | AID 504847, 2011
Target sequence (P11473 whole entry, looked up): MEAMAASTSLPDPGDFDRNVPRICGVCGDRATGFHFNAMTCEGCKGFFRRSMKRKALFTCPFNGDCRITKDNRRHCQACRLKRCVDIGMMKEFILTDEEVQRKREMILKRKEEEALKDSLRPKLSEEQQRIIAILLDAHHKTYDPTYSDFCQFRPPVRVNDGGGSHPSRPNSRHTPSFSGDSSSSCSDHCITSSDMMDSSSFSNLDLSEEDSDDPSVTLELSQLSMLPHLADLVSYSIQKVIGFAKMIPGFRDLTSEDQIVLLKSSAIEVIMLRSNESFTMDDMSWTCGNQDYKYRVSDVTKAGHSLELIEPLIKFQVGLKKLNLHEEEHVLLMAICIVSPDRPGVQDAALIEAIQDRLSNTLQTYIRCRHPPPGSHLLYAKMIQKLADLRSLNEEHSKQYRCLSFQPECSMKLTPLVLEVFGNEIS
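VDR–SRC2-3 interaction, FP format. Cmpds 23 nl via pintool, brief spin, 2 h ambient incubation.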
Hits are given with their value; – = inactive; ? = inconclusive; · = not tested or not shown; ! = not active in a repeat; [ ] = remark or other dose. This is a sample that favours compounds with a hit; in the whole collection about 3% have one here. Calls follow the shape of the dose curve; as a rule, active = well fitted curve in the direction sought with a large enough effect; inconclusive = small, poorly fitted or top-dose-only effect, or another doubt; inactive = no such curve, though single readings can be large; an effect the other way counts as inactive or inconclusive.

SMILES	ALOX12 inh	KAT2A inh	PLK1 PBD block	VDR inh
Cc1cccc(/C=C/C(=O)c2ccc(NC3=NCCCS3)cc2)c1	–	–	–	20µM
CCN(CC)c1ccc(NC(=O)c2ccccc2F)cc1S(=O)(=O)Nc1ccccc1OC	?	–	11µM	?
Cc1ccc(S(=O)(=O)N(Cc2cc3ccccc3[nH]c2=O)c2cccc(C)c2)cc1	–	–	29.9µM	–
NNc1cc(Cl)c(Cl)cc1Cl	7.1µM	·	·	·
Cn1cnnc1C1CCCN(S(=O)(=O)N2CCCCCC2)C1 (stereo unspecified)	–	·	·	·
c1ccc2c(CN3CCC[C@H]3c3nc(-c4ccc(OC5CCCCC5)nc4)no3)c[nH]c2c1	–	·	·	·
O=C(Nc1ccccc1)N1CCCN(CCc2ccncc2)CC1	–	·	·	·
O=C(CCn1cnc2ccccc21)N/N=C/c1ccc(O)cc1	–	–	–	–
Cc1ccc(N(CC(=O)NCCSCc2ccco2)S(=O)(=O)c2ccc(F)cc2)cc1	–	–	–	–
COc1ccc(S(=O)(=O)NCC2CCC(C(=O)NCc3ccco3)CC2)cc1 (stereo unspecified)	–	–	11µM	–
COc1ccc(OC)c(-n2c(-c3cccc(C)c3)n[nH]c2=S)c1	35µM	–	?	–
CCOC(=O)C1=C(C)N=c2s/c(=C\c3ccc(C(=O)O)cc3)c(=O)n2C1c1ccc(F)cc1 (stereo unspecified)	?	–	30µM	?
CCOC(=O)c1cc(C2(O)CCOC(C)(C)C2)on1 (stereo unspecified)	–	·	·	·
c1ccc(Sc2ccncc2)cc1	–	·	?	·
O=C(O)c1cccc(-n2cccc2/C=C/[N+](=O)[O-])c1	–	–	6.7µM	?
Cc1cccc(N2C(=O)NC3(CCCCC3)C2=O)c1	–	–	–	–
Cc1ccc(C(=O)N2CCC3(CC2)NC(=O)N(c2ccccc2Cl)N3)cc1C	1.3µM	·	·	·
C=C(Cl)CN1CCN(Cc2ccccn2)CC1	–	·	·	·
Cc1cc(NC(=O)CSc2ncnc3sc4c(c23)CCC(C)C4)no1 (stereo unspecified)	·	–	·	·
CCN=c1scc(-c2cccs2)n1/N=C/c1cc(OC)ccc1O	–	–	–	–
CC(C)(C)c1ccc(C(=O)Nc2ccc(Oc3ccc(Cl)cc3Cl)cc2)cc1	–	·	·	·
O=C(CCC1CCCN(C(=O)c2cncs2)C1)NCc1ccc(F)c(F)c1 (stereo unspecified)	–	–	30µM	?
Cc1ccc(CN2CCc3nc(C(C)C)nc(-c4ccc(O)cc4)c3CC2)cc1	45µM	·	·	·
Cc1oc(-c2nc(C#N)c(N3CCN(C)CC3)o2)cc1S(=O)(=O)N(C)c1ccccc1	–	·	·	·
Cc1ccc(CS(=O)(=O)c2ncc(Cl)c(C(=O)Nc3ccc(OC(F)F)cc3)n2)cc1	–	–	21.2µM	?
SMILES	ALOX12 inh	KAT2A inh	PLK1 PBD block	VDR inh
CNC(=O)CCn1ncc2cc(OCc3ccccc3-c3ccc(F)cc3C)ccc21	63.1µM	·	·	·
O=C(NNc1ccccc1[N+](=O)[O-])Nc1ccccc1	–	–	–	?
Cc1nc(SC(C)c2cc(F)ccc2F)sc1CC(N)=O (stereo unspecified)	–	·	·	·
CCOC(=O)c1cc2cccc(OC)c2o1	–	·	·	·
COc1ccc(-c2ccc3c(N)c(C(=O)NCc4ccc(Cl)cc4)sc3n2)cc1	?	20µM	·	–
Cc1cccn2c(=O)c(/C=C(\C#N)C(=O)NC3CCS(=O)(=O)C3)c(N3CCC(C)CC3)nc12 (stereo unspecified)	–	–	–	–
Cc1cccc(-c2c(NC(=O)c3ccco3)oc3c(C)cccc3c2=O)c1	–	–	–	–
O=c1ccsn1Cc1ccccc1	?	?	3µM	?
CNC(=S)NNC(=O)c1cccn(Cc2ccc(Cl)cc2Cl)c1=O	–	0.56µM	·	·
CS(=O)(=O)ON=C1CCN(S(=O)(=O)c2ccccc2)CC1	–	–	–	–
Cc1ccc2nc(-c3cccc(S(=O)(=O)N4CC(C)OC(C)C4)c3)cn2c1 (stereo unspecified)	–	–	19µM	–
COc1ccc(NC(=S)/N=C(\N)Nc2nc(C)c3ccc(C)cc3n2)cc1	?	–	–	–
N#CCSc1nnc(-c2ccccc2)n1-c1ccc(Cl)cc1	–	·	·	·
CCC(CC)C1=NN2C(=N)/C(=C/c3ccc(OC(=O)c4ccco4)cc3)C(=O)N=C2S1	–	–	30µM	–
Cc1ccc([C@@H]2CC=C(C(=O)O)[C@H](c3ccc(Br)cc3)N2S(=O)(=O)c2ccc(C)cc2)cc1	?	?	?	–
Cc1cc(/C(=N\O)C(C)(C)NO)ccc1Cl	–	·	·	·
COC(=O)Cc1ccc(O)c(N)c1	–	–	9.47µM	?
CCNC(=S)NCC12CC3CC(CC(C3)C1)C2	40µM	·	·	·
CC(=O)c1cccc(NC(=O)COC(=O)c2ccc(C3Nc4ccccc4S(=O)(=O)N3)cc2)c1 (stereo unspecified)	–	·	·	·
CC(=O)Nc1ccc(SCC(=O)c2cc(C)n(-c3ccccc3F)c2C)cc1	–	–	18.9µM	–
NC(=S)Nc1ncc(C(F)(F)F)cc1Cl	40µM	–	–	–
O=C(/C=C/c1ccccc1)c1cccs1	·	–	·	11.2µM
COc1ccc(NC(=S)Nn2cnnc2)c(OC)c1	?	–	21µM	?
CCOc1ccc(CNC(=O)CC(C)n2ccc(C)n2)cc1 (stereo unspecified)	–	·	·	·
COCCNC(=S)Nc1ccc([N+](=O)[O-])cc1C	?	–	–	–
SMILES	ALOX12 inh	KAT2A inh	PLK1 PBD block	VDR inh
Cc1noc(C)c1[S+](=O)([O-])N1CCC2(CC1)OCCN(Cc1ccccc1)C2=O	–	·	·	·
CC(C)CCC(O)(CCC(C)C)C(=O)NN1CCCCC1	–	–	–	–
Cc1cccc(Oc2ccc(NC(=O)c3ccc4c(c3)NC(=O)CS4)cc2)c1	–	·	·	·
COc1ccc(C2C(C(C)=O)=C(O)C(=O)N2CCc2c[nH]c3ccccc23)cc1OC (stereo unspecified)	?	–	–	–
Cc1ccc(S(=O)(=O)/N=C(/Nc2ccc([N+](=O)[O-])cc2)c2ccccc2)cc1	45µM	–	–	–
COc1cc(CNc2cccc3[nH]c(C(F)(F)F)nc23)cc(OC)c1	–	–	27µM	?
Fc1ccc(Nc2ccnc(-c3ccc4c(c3)OCO4)n2)cc1	18µM	28µM	·	40µM
COCCCN1CC23C=CC(O2)C(C(=O)O)C3C1=O (stereo unspecified)	–	–	26.7µM	?
COc1ccc(C2=NN(c3nc(-c4ccccc4)c(CC(=O)O)s3)C(c3ccco3)C2)cc1 (stereo unspecified)	11µM	?	11µM	–
O=S(=O)(O)c1ccc(N=Nc2ccccc2)cc1	–	–	–	–
COc1ccc(CN(C)C(=O)C2(c3ccc(Cl)cc3)CCOCC2)cc1	–[6.33 µM]	·	·	·
CC(C)C(OC(=O)C1=Cc2ccccc2OC1)C(=O)NCC1CCCO1 (stereo unspecified)	?	·	21µM	–
Cc1cccc(C2NS(=O)(=O)N=C2N)c1 (stereo unspecified)	–	–[0.501 µM]	–	–
Cc1ccc(S(=O)(=O)N(Cc2cc3ccc(C)cc3[nH]c2=O)c2ccccc2)cc1	–	–	33.6µM	–
N#Cc1ccc(Oc2ccc(C(=O)OCC(=O)c3ccc(Cl)cc3)cc2)cc1C#N	–	·	·	·
S=c1[nH]cc(-c2ccccc2)n1-c1ccccc1	?	3.5µM	–	–
